# Measurements as given in PMC7862700, “An all-to-all approach to the identification of sequence-specific readers for epigenetic DNA modifications on cytosine”.
# Columns and labels:
# Assay in all cases: DAPPL (digital affinity profiling via proximity ligation, sequencing); 10 mM Tris-HCl pH 7.5, 50 mM NaCl, 1 mM DTT, 4% glycerol, room temperature, 30 min; GST-TFs on glutathione beads, 16-mer random dsDNA library, 0.1% formaldehyde crosslink after washing; high values mean tight binding
# FLI1 = biological target: T1, FLI1 (Homo sapiens, UniProt Q01543 1-452); conditions: protein: recombinant; tags: N-terminal GST; dsDNA, one strand shown
# T1 sequence: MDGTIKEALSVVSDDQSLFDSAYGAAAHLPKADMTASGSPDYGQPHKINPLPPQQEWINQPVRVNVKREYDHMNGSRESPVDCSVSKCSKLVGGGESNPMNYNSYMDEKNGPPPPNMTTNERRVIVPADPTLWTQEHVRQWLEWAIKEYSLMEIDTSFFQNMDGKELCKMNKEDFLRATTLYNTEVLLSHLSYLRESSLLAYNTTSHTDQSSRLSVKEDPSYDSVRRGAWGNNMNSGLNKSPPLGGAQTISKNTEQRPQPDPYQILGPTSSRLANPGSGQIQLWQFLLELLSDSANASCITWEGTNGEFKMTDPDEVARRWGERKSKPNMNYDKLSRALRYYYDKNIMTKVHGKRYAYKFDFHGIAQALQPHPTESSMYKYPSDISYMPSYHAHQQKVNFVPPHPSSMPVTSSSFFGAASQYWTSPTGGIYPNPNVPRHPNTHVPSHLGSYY
# How it was run: (§1)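 Human transcription factors carrying a GST fusion were produced in yeast, bound to glutathione beads, tagged with DNA barcodes and pooled together with a tag-only sample. Each pool was held with 200 nmole of a random double-stranded 16-mer DNA library in Tris/NaCl/DTT/glycerol buffer for 30 min at room temperature, then washed, crosslinked in 0.1% formaldehyde, proximity-ligated with BsaI/T4 ligase (1 h, 37 °C), PCR-amplified and sequenced on an Illumina NextSeq500. Binding signal is the read frequency of each hexamer for a given factor divided by its frequency in the tag-only sample.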
# ELK1 = biological target: T2, ELK1 (Homo sapiens, UniProt P19419 1-428); conditions: protein: recombinant; tags: N-terminal GST; dsDNA, one strand shown
# T2 sequence: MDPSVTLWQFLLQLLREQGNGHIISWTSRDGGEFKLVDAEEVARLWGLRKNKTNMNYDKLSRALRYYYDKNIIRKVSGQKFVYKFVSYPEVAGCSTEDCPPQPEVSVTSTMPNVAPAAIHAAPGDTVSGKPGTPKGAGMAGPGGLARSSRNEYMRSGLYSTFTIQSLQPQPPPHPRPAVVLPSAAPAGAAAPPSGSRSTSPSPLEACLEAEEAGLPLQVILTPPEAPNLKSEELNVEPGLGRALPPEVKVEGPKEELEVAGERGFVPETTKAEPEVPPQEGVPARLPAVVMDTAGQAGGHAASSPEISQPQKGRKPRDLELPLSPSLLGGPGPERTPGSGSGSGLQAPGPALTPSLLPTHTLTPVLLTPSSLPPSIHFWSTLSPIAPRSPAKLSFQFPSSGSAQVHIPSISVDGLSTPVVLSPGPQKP
# How it was run: as §1
# GABPA = biological target: T3, GABPA (Homo sapiens, UniProt Q06546 1-454); conditions: protein: recombinant; tags: N-terminal GST; dsDNA, one strand shown
# T3 sequence: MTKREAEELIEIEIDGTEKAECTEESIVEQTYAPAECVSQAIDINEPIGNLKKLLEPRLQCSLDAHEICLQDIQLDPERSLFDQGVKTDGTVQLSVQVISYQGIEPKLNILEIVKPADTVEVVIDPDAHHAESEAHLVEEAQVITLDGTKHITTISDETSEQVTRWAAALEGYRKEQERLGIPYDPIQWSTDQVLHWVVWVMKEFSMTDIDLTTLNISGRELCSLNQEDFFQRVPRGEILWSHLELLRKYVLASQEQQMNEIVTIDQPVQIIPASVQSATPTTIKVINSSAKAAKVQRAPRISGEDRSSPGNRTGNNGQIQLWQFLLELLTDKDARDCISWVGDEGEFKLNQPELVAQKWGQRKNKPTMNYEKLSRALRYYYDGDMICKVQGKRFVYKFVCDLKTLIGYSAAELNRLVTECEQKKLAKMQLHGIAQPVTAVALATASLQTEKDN
# How it was run: as §1
# ERG = biological target: T4, ERG (Homo sapiens, UniProt P11308 1-479); conditions: protein: recombinant; tags: N-terminal GST; dsDNA, one strand shown
# T4 sequence: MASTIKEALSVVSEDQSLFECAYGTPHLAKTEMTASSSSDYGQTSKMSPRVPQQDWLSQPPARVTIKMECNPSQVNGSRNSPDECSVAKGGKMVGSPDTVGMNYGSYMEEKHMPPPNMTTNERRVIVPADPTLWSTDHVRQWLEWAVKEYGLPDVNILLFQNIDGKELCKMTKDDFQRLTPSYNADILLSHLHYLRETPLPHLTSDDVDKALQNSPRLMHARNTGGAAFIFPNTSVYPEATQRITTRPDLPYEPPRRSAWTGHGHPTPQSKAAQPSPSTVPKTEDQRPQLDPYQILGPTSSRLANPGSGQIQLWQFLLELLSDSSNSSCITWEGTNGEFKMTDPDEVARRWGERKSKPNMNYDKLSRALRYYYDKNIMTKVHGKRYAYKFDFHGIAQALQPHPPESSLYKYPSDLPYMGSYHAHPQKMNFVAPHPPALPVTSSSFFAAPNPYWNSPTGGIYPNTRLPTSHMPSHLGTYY
# How it was run: as §1
# ELF1 = ELF1 (Homo sapiens, UniProt P32519 1-619); conditions: protein: recombinant; tags: N-terminal GST; dsDNA, one strand shown
# How it was run: as §1
# EHF = biological target: T5, EHF (Homo sapiens, UniProt Q9NZC4 1-300); conditions: protein: recombinant; tags: N-terminal GST; dsDNA, one strand shown
# T5 sequence: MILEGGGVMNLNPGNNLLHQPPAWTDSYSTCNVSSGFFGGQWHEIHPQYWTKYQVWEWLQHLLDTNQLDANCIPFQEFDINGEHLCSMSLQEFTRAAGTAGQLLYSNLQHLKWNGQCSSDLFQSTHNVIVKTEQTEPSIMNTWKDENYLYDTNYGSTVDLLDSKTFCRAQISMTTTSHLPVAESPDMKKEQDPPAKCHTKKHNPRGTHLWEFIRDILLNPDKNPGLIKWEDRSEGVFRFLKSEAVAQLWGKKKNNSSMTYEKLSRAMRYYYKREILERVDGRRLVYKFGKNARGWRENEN
# How it was run: as §1
# SPI1 = SPI1 (Homo sapiens, UniProt P17947 1-270); conditions: protein: recombinant; tags: N-terminal GST; dsDNA, one strand shown
# How it was run: as §1
# SPIB = SPIB (Homo sapiens, UniProt Q01892 1-262); conditions: protein: recombinant; tags: N-terminal GST; dsDNA, one strand shown
# How it was run: as §1
# ELK3 = biological target: T6, ELK3 (Homo sapiens, UniProt P41970 1-407); conditions: protein: recombinant; tags: N-terminal GST; dsDNA, one strand shown
# T6 sequence: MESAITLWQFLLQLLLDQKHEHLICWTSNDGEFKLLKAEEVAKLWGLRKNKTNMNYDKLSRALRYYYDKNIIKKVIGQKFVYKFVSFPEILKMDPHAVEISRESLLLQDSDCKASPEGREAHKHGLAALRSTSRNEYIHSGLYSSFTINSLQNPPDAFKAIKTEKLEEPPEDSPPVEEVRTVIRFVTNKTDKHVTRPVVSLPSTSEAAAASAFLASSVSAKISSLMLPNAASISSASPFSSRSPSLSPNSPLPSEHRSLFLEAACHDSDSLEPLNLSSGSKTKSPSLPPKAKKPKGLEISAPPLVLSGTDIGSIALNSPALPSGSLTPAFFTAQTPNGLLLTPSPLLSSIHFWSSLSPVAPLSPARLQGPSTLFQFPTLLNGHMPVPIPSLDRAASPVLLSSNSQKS
# How it was run: as §1
# FEV = biological target: T7, FEV (Homo sapiens, UniProt Q99581 1-238); conditions: protein: recombinant; tags: N-terminal GST; dsDNA, one strand shown
# T7 sequence: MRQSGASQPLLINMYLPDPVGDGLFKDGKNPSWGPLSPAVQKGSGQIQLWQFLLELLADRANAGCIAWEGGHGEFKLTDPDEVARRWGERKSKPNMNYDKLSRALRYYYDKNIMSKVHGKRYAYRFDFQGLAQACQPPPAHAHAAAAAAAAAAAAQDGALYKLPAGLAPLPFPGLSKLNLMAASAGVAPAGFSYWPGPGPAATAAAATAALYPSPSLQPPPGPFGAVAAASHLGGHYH
# How it was run: as §1
# ETV5 = ETV5 (Homo sapiens, UniProt P41161 1-510); conditions: protein: recombinant; tags: N-terminal GST; dsDNA, one strand shown
# How it was run: as §1
# HSF1 = HSF1 (Homo sapiens, UniProt Q00613 1-529); conditions: protein: recombinant; tags: N-terminal GST; chain copies: 3; dsDNA, one strand shown
# How it was run: as §1
# SPIC = biological target: T8, SPIC (Homo sapiens, UniProt Q8N5J4 1-248); conditions: protein: recombinant; tags: N-terminal GST; dsDNA, one strand shown
# T8 sequence: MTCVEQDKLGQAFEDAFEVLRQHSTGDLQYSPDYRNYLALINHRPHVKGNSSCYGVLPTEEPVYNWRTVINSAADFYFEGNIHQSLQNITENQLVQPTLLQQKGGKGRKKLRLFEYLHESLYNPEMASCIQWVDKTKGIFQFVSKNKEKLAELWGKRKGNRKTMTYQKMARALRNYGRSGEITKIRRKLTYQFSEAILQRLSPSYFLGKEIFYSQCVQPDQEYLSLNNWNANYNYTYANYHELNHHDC
# How it was run: as §1
# ELF4 = ELF4 (Homo sapiens, UniProt Q99607 1-663); conditions: protein: recombinant; tags: N-terminal GST; dsDNA, one strand shown
# How it was run: as §1
# ELK4 = biological target: T9, ELK4 (Homo sapiens, UniProt P28324-2 1-405); conditions: protein: recombinant; tags: N-terminal GST; dsDNA, one strand shown
# T9 sequence: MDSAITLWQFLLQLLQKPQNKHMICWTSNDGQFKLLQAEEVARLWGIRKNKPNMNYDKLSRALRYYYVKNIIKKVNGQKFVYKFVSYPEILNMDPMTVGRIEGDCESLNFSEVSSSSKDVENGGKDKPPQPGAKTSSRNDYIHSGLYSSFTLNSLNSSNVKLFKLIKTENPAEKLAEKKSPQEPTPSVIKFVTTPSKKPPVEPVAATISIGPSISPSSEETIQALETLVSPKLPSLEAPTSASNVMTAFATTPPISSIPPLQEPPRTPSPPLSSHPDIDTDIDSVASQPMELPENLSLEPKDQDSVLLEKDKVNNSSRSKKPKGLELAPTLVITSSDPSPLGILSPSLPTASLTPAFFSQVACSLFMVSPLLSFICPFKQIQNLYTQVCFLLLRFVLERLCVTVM
# How it was run: as §1
# ETV2 = biological target: T10, ETV2 (Homo sapiens, UniProt O00321 1-342); conditions: protein: recombinant; tags: N-terminal GST; dsDNA, one strand shown
# T10 sequence: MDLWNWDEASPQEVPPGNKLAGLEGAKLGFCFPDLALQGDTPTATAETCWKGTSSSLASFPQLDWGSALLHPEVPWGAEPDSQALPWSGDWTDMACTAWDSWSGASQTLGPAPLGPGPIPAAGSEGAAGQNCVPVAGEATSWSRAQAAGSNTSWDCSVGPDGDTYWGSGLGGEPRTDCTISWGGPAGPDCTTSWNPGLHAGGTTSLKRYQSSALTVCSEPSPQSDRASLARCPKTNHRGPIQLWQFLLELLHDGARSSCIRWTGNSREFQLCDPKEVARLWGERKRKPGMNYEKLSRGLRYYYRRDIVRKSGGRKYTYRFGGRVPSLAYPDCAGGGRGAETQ
# How it was run: as §1
# ELF3 = biological target: T11, ELF3 (Homo sapiens, UniProt P78545 1-371); conditions: protein: recombinant; tags: N-terminal GST; dsDNA, one strand shown
# T11 sequence: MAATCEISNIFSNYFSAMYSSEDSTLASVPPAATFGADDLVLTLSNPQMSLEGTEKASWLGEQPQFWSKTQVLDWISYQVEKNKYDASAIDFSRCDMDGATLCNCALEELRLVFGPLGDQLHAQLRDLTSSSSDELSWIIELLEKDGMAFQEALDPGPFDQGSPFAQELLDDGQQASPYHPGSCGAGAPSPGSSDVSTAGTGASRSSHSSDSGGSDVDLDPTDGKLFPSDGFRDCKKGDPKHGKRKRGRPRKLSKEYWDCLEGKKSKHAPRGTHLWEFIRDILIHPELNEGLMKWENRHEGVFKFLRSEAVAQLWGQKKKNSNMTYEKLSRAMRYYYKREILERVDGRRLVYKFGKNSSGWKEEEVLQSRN
# How it was run: as §1
# CRX = CRX (Homo sapiens, UniProt O43186 1-299); conditions: protein: recombinant; tags: N-terminal GST; dsDNA, one strand shown
# How it was run: as §1
# ETV1 = ETV1 (Homo sapiens, UniProt P50549 1-477); conditions: protein: recombinant; tags: N-terminal GST; dsDNA, one strand shown
# How it was run: as §1
# Chain of ETV1 (P50549 whole entry): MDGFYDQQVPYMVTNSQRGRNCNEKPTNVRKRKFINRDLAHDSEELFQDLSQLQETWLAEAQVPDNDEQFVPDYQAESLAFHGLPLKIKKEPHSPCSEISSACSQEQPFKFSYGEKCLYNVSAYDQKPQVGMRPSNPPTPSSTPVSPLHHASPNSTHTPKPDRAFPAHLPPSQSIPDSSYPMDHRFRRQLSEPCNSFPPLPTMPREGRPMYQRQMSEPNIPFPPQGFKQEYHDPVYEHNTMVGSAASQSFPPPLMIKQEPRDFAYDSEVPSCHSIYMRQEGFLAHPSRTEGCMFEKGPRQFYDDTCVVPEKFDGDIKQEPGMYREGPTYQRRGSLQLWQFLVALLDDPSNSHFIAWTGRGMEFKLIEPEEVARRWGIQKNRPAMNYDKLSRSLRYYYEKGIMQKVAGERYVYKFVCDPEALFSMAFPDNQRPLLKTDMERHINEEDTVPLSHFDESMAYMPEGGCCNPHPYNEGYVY
# Chain of SPIB (Q01892 whole entry): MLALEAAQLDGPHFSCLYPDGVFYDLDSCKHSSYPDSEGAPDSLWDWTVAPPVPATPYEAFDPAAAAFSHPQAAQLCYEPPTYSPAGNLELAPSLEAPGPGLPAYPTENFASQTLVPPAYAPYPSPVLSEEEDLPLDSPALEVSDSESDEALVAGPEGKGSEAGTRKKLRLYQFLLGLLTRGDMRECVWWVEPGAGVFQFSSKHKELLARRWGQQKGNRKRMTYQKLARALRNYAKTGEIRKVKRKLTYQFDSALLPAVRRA
# Chain of CRX (O43186 whole entry): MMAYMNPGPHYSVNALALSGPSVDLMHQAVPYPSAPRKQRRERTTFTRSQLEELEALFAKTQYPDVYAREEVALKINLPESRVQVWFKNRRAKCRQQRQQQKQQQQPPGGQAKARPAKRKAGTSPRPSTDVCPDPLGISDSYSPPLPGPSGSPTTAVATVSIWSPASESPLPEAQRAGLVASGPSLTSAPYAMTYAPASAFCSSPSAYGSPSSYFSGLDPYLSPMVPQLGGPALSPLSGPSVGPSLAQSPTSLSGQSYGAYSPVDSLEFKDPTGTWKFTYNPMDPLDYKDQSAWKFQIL
# Chain of ELF1 (P32519 whole entry): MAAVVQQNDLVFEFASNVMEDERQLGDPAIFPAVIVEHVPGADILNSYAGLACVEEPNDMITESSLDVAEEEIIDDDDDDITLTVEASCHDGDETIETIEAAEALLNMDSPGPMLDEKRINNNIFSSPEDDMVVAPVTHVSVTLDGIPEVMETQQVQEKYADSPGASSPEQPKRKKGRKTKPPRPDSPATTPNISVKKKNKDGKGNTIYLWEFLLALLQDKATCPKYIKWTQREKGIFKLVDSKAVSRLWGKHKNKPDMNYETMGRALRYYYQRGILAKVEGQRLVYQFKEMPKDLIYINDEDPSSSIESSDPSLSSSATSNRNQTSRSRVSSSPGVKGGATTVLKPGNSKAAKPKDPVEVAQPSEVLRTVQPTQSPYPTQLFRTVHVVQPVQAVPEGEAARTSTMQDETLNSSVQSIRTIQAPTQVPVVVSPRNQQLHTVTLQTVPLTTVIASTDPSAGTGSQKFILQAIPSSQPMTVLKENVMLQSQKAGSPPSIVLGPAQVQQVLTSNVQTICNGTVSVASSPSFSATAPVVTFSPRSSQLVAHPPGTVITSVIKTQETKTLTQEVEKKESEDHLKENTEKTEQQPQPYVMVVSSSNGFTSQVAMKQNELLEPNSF
# Chain of ETV5 (P41161 whole entry): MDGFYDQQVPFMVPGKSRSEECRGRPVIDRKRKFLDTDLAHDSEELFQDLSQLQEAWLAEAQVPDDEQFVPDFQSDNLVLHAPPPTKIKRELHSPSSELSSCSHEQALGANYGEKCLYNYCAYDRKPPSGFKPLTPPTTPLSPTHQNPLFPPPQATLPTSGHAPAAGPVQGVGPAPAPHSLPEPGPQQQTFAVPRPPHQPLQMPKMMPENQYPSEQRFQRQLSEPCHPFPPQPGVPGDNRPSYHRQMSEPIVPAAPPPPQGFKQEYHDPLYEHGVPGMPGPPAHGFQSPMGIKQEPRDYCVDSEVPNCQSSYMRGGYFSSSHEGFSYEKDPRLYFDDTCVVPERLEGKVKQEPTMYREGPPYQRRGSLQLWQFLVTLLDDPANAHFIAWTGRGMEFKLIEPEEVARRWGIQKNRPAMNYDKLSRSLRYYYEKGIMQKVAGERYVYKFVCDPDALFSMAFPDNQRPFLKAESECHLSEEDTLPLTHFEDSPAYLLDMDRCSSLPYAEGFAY
# Chain of ELF4 (Q99607 whole entry): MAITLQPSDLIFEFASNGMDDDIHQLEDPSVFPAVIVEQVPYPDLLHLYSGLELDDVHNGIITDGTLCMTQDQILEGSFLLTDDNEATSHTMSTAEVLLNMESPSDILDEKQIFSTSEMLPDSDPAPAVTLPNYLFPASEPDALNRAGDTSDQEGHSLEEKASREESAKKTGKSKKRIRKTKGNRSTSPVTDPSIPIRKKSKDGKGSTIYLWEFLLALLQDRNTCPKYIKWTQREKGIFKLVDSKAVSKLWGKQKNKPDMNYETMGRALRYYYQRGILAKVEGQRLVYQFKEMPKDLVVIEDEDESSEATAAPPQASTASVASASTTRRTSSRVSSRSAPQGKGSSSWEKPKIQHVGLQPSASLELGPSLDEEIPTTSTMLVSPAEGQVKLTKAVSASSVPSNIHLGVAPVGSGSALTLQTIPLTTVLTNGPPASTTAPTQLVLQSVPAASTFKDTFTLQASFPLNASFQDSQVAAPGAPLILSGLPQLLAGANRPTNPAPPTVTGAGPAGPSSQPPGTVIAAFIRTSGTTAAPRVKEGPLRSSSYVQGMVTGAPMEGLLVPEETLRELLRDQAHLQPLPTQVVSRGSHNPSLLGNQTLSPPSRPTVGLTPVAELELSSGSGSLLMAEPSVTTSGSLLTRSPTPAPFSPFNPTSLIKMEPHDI
# Chain of HSF1 (Q00613 whole entry): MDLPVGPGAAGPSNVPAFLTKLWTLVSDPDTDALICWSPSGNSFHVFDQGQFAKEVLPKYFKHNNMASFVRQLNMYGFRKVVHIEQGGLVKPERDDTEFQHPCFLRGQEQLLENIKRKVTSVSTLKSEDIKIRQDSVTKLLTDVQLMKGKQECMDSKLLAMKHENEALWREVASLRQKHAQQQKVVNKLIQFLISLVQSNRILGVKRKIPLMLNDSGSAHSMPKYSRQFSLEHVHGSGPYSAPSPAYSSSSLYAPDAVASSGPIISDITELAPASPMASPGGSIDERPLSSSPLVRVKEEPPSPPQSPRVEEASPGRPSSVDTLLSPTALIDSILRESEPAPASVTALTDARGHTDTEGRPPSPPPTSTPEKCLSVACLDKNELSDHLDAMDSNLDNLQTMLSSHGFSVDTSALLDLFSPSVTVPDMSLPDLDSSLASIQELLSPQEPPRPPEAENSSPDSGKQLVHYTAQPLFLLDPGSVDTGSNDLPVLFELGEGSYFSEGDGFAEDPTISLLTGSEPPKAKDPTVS
sequence,measurement,setting,value
TCTACG,binding signal,FLI1,"1.37 fold enrichment (6-mer frequency, TF over GST control)"
same,binding signal,ELK1,"1.4 fold enrichment (6-mer frequency, TF over GST control)"
same,binding signal,GABPA,"1.3 fold enrichment (6-mer frequency, TF over GST control)"
same,binding signal,ERG,"1.32 fold enrichment (6-mer frequency, TF over GST control)"
same,binding signal,ELF1,"1.38 fold enrichment (6-mer frequency, TF over GST control)"
same,binding signal,EHF,"1.32 fold enrichment (6-mer frequency, TF over GST control)"
same,binding signal,SPI1,"1.49 fold enrichment (6-mer frequency, TF over GST control)"
same,binding signal,SPIB,"1.44 fold enrichment (6-mer frequency, TF over GST control)"
same,binding signal,ELK3,"1.28 fold enrichment (6-mer frequency, TF over GST control)"
same,binding signal,FEV,"1.52 fold enrichment (6-mer frequency, TF over GST control)"
same,binding signal,ETV5,"1.3 fold enrichment (6-mer frequency, TF over GST control)"
same,binding signal,HSF1,"1.49 fold enrichment (6-mer frequency, TF over GST control)"
same,binding signal,SPIC,"1.3 fold enrichment (6-mer frequency, TF over GST control)"
same,binding signal,ELF4,"1.37 fold enrichment (6-mer frequency, TF over GST control)"
same,binding signal,ELK4,"1.36 fold enrichment (6-mer frequency, TF over GST control)"
same,binding signal,ETV2,"1.38 fold enrichment (6-mer frequency, TF over GST control)"
same,binding signal,ELF3,"1.5 fold enrichment (6-mer frequency, TF over GST control)"
same,binding signal,CRX,"1.44 fold enrichment (6-mer frequency, TF over GST control)"
same,binding signal,ETV1,"1.44 fold enrichment (6-mer frequency, TF over GST control)"
